# The campaign covered roughly 2,300 compounds. About 330 (14%) showed activity. Not all results are given here. A number with no mark means an inactive call.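 How the source made its calls: active = median modified Z-score above 1.96; inactive = 1.96 or below.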
# Tested on: HepG2 Srxn1-GFP reporter cells (+30 nM CDDO-Me)
# Experiment: Srxn1-GFP intensity median modified Z-score relative to plate median; higher = stronger NRF2 / oxidative stress reporter activation, active = hit call of the paper
# Conditions: 10 µM; exposure time: 24h
# Outline: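 Compound at 10 μM was applied with an NRF2 activator at 30 nM to HepG2 Srxn1-GFP BAC reporter cells for 24 h, in DMSO at no more than 0.1%, using three replicate 96-well plates seeded at 20,000 cells per well. Fixed, Hoechst-stained cells were imaged confocally and cytoplasmic GFP was scored for each cell, with images under 100 cells left out. The figure reported is the replicate median of the per-plate modified Z-score of GFP intensity. Scaling relied on 1.4826 × median absolute deviation.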
row,SMILES,Srxn1-GFP intensity median modified Z-score
1,O=C1/C(=C\c2cccs2)CC/C1=C\c1cccs1,2.51 (active)
2,O=C(CCc1ccc(O)cc1)c1c(O)cc(O)cc1O[C@@H]1O[C@H](CO)[C@@H](O)[C@H](O)[C@H]1O [euspeclibcmpd1493],-0.343
3,O=C(O)c1ccc2c(c1)OCO2 [euspeclibcmpd1566],-0.239
4,COC1CC(OC2C(C)C(=O)OC(C)C(C)C(O)C(C)C(=O)C3(CO3)CC(C)C(OC3OC(C)CC(N(C)C)C3O)C2C)OC(C)C1O (stereo not drawn) [euspeclibcmpd1849],-0.547
5,Oc1ccc(C=Cc2cc(O)cc(O)c2)cc1 [euspeclibcmpd1411],12.1 (active)
6,CC(C)=CCc1c2c(c3occ(-c4ccc(O)c(O)c4)c(=O)c3c1O)C=CC(C)(C)O2 [euspeclibcmpd1728],156 (active)
7,COc1cc2c(cc1OC)C1C(=O)c3c(O)cc4c(c3OC1CO2)C=CC(C)(C)O4 (stereo not drawn) [euspeclibcmpd1478],1.56
8,COc1ccc(-c2coc3cc(OCC4CC4)ccc3c2=O)cc1,1.64
9,CCC(=O)O[C@]1(C(=O)SCF)[C@H](C)CC2C3CC(F)=C4CC(=O)C=C[C@]4(C)C3(F)[C@@H](O)C[C@@]21C (stereo partly drawn) [euspeclibcmpd975],-0.942
10,CC(=O)OC=C1CSC2C(NC(=O)CSc3ccncc3)C(=O)N2C1C(=O)O (stereo not drawn) [euspeclibcmpd2110],0.0966
11,CNC(=O)CN1CCC(NC(=O)NCc2ccc(C)n2C)CC1,0.3
12,CC(C)C1CC[C@@H](C)CC1=O (stereo partly drawn) [euspeclibcmpd1630],-0.168
13,O=c1cc(-c2ccccc2)oc2cccc(O)c12 [euspeclibcmpd2071],-0.0825
14,CCc1c(C)cn(C(=O)NCCc2ccc(S(=O)(=O)NC(=O)N[C@H]3CC[C@H](C)CC3)cc2)c1O [euspeclibcmpd697],-0.793
15,CC[C@H]1OC(=O)C(C)[C@@H](O[C@H]2C[C@@](C)(OC)[C@@H](O)[C@H](C)O2)[C@H](C)[C@@H](O[C@@H]2O[C@H](C)C[C@H](N(C)C)[C@H]2O)[C@](C)(O)CC(C)C(=NOCOCCOC)C(C)[C@@H](O)[C@]1(C)O (stereo partly drawn) [euspeclibcmpd567],-0.00752
16,CN(C)c1ccc(O)c2c1C[C@H]1C[C@H]3C(N(C)C)C(=O)C(C(N)=O)C(=O)[C@@]3(O)C(=O)C1C2=O (stereo partly drawn) [euspeclibcmpd201],-0.262
17,CN=C(C[N+](=O)[O-])NCCSCc1ccc(CN(C)C)o1 [euspeclibcmpd2160],-0.118
18,CC[C@H]1OC(=O)C[C@@H](O)[C@H](C)[C@@H](O[C@@H]2O[C@H](C)[C@@H](O[C@H]3C[C@@](C)(O)[C@@H](O)[C@H](C)O3)[C@H](N(C)C)[C@H]2O)[C@@H](CC=O)CC(C)C(=O)/C=C/C(C)=C/C1CO[C@@H]1O[C@H](C)[C@@H](O)[C@@H](OC)[C@H]1OC (stereo partly drawn) [euspeclibcmpd742],-0.617
19,Oc1ccc(C(O)O)[nH]1 [euspeclibcmpd1237],-0.421
20,O=c1c(CC[S+]([O-])c2ccccc2)c(O)n(-c2ccccc2)n1-c1ccccc1 (stereo not drawn) [euspeclibcmpd282],-0.197
21,c1coc(CN=c2[nH]cnc3[nH]cnc23)c1 [euspeclibcmpd1534],0.144
22,CCCCCCOC(=O)N=C(N)c1ccc(NCc2nc3cc(C(=O)N(CCC(=O)OCC)c4ccccn4)ccc3n2C)cc1 [euspeclibcmpd2169],0.57

row,SMILES,Srxn1-GFP intensity median modified Z-score
1,O=c1c(-c2ccc(O)cc2)coc2cc(O)ccc12 [euspeclibcmpd2265],0.00154
2,COC(=O)C1=C(C)N=C(C)C(C(=O)OCC(C)C)C1c1ccccc1[N+](=O)[O-] (stereo not drawn) [euspeclibcmpd766],10.8 (active)
3,COc1cc(C)c(C(=O)O)c(O)c1 [euspeclibcmpd2356],-0.209
4,NC(=O)C(c1ccccc1)(c1ccccc1)C1CCN(CCc2ccc3c(c2)CCO3)C1 (stereo not drawn) [euspeclibcmpd914],-0.0168
5,Oc1cc2cc(CCN3CCN(c4nsc5ccccc45)CC3)c(Cl)cc2[nH]1 [euspeclibcmpd1992],-0.197
6,COC(=O)C1=C(C)N=C(C)C(C(=O)OCCN(C)Cc2ccccc2)C1c1cccc([N+](=O)[O-])c1 (stereo not drawn) [euspeclibcmpd393],-0.375
7,CC(=O)O/C1=C2\C(C)[C@@H](OC(=O)C(O)[C@@H](NC(=O)c3ccccc3)c3ccccc3)C[C@@](O)([C@@H](OC(=O)c3ccccc3)C3[C@](C)(C1=O)[C@@H](O)C[C@H]1OC[C@@]31OC(C)=O)C2(C)C (stereo partly drawn) [euspeclibcmpd631],0.274
8,O=C(Nc1ccc(Br)cc1Cl)c1cc(Cl)ccc1O,0.489
9,CC[C@@H](CO)NCCN[C@@H](CC)CO [euspeclibcmpd120],-0.816
10,CC[C@H](CCC(C)[C@H]1CCC2C3CCC4C[C@@H](O)CC[C@]4(C)C3CC[C@@]21C)C(C)C (stereo partly drawn) [euspeclibcmpd1543],-0.389
11,CO[C@@]1(NC(=O)CSCC#N)C(=O)N2C(C(=O)O)=C(CSc3nnnn3C)CSC21 (stereo partly drawn) [euspeclibcmpd2252],1.04
12,O=C(O)c1nc2cc(Cl)c(Cl)cc2[nH]c1=O [euspeclibcmpd1804],-0.361
13,CN(C)C(N)=NC(=N)N [euspeclibcmpd874],-0.199
14,Cc1c[nH]c(=NC(=O)C2C(=O)c3ccccc3S(=O)(=O)N2C)s1 (stereo not drawn) [euspeclibcmpd2190],-0.367
15,O=C(C=Cc1ccc(O)cc1)c1ccccc1O [euspeclibcmpd2063],-0.0605
16,CN(C)N=Nc1[nH]cnc1C(N)=O [euspeclibcmpd80],60.7 (active)
17,COc1ccc2c(c1)OCC(Cc1ccc(OC)c(O)c1)C2=O (stereo not drawn) [euspeclibcmpd1628],21.4 (active)
18,Cc1[nH]c(=O)c(C#N)cc1-c1ccncc1 [euspeclibcmpd1241],2.87 (active)
19,C/C(=C(/CCOP(=O)(O)O)SC(=O)c1ccccc1)N(C=O)Cc1c[nH]c(C)nc1=N [euspeclibcmpd1052],1.09
20,CCCCc1nc(Cl)c(CO)n1Cc1ccc(-c2ccccc2-c2nn[nH]n2)cc1 [euspeclibcmpd678],-0.235
21,C[C@@H]1CN(c2c(F)c(F)c3c(=O)c(C(=O)O)cn(C4CC4)c3c2F)C[C@H](C)N1 [euspeclibcmpd981],-0.465
